According to ChEMBL document CHEMBL2218924, “A broad activity screen in support of a chemogenomic map for kinase signalling research and drug discovery” (Biochem J, 2013):

Tests used:
[1] = target: Protein kinase C eta type (Homo sapiens) (UniProt P24723); settings: at 1 µM
[2] = target: Protein kinase C eta type (Homo sapiens) (UniProt P24723); settings: at 10 µM
[3] = target: Protein kinase C theta type (Homo sapiens) (UniProt Q04759); settings: at 1 µM
[4] = target: Protein kinase C theta type (Homo sapiens) (UniProt Q04759); settings: at 10 µM
[5] = target: T1, Protein kinase C iota type (Homo sapiens) (UniProt P41743); settings: at 10 µM
T1 sequence (whole entry): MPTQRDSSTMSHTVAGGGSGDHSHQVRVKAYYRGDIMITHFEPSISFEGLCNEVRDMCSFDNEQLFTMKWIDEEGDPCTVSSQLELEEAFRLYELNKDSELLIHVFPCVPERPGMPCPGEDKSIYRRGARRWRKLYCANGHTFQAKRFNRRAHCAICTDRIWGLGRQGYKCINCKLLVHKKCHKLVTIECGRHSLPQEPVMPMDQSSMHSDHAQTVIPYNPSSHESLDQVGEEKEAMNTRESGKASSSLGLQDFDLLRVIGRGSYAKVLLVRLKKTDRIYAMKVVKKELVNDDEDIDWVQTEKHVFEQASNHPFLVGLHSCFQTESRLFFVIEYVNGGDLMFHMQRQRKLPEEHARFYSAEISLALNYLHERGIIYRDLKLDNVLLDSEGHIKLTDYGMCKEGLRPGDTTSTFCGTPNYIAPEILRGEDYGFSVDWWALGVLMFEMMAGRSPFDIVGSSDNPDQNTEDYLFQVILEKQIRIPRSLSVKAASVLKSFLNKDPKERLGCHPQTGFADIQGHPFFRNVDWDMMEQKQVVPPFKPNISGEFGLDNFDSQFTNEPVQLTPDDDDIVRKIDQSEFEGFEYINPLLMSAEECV

[6] = target: T2, Serine/threonine-protein kinase D1 (Homo sapiens) (UniProt Q15139); settings: at 1 µM
T2 sequence (whole entry): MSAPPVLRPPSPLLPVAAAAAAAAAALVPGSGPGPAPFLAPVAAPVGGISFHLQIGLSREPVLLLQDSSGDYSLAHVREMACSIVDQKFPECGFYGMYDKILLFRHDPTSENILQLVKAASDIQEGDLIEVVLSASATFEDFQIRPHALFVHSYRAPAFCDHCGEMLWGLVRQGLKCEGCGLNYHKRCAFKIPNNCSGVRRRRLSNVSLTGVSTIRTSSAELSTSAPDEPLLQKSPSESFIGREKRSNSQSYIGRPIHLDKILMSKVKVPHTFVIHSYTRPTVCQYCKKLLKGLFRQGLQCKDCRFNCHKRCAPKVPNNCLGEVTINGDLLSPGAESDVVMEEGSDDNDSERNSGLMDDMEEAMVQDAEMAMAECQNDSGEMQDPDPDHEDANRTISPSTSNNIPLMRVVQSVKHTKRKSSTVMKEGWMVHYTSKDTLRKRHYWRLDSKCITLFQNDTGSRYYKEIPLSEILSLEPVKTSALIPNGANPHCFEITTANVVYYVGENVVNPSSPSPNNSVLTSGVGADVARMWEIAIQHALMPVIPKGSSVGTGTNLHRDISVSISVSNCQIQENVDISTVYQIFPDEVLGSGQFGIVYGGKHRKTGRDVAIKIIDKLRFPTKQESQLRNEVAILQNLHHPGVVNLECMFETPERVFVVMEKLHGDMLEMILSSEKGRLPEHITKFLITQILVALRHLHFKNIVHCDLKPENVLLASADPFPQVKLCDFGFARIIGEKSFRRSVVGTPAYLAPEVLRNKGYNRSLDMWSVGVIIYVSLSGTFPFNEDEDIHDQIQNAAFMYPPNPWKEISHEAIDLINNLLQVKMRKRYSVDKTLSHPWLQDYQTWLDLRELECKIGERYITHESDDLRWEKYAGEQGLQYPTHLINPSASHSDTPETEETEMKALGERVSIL

[7] = target: T2, Serine/threonine-protein kinase D1 (Homo sapiens); settings: at 10 µM
[8] = target: T3, Serine/threonine-protein kinase D2 (Homo sapiens) (UniProt Q9BZL6); settings: at 10 µM
T3 sequence (whole entry): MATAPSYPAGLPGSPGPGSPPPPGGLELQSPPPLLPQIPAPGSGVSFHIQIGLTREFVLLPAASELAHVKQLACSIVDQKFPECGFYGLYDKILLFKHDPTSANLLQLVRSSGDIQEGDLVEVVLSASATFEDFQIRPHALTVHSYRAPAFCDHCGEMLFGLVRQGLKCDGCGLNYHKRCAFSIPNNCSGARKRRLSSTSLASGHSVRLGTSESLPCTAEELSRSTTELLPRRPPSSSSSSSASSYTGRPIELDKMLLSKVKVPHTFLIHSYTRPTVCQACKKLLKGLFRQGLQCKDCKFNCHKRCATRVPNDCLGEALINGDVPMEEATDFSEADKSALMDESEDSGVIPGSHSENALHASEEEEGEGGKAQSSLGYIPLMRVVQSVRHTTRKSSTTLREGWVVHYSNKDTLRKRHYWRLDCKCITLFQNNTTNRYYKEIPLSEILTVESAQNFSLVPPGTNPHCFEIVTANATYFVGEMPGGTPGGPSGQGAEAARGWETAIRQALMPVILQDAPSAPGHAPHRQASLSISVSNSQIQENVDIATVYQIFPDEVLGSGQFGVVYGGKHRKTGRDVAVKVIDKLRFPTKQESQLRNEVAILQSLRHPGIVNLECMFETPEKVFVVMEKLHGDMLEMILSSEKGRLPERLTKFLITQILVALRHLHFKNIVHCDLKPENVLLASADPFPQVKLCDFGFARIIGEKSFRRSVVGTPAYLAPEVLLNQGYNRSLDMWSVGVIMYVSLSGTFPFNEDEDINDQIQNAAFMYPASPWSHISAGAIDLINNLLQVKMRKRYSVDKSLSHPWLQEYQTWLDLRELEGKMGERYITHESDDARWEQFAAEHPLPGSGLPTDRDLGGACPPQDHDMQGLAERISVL

[9] = target: T4, cGMP-dependent protein kinase 1 (Homo sapiens) (UniProt Q13976); settings: at 1 µM
T4 sequence (whole entry): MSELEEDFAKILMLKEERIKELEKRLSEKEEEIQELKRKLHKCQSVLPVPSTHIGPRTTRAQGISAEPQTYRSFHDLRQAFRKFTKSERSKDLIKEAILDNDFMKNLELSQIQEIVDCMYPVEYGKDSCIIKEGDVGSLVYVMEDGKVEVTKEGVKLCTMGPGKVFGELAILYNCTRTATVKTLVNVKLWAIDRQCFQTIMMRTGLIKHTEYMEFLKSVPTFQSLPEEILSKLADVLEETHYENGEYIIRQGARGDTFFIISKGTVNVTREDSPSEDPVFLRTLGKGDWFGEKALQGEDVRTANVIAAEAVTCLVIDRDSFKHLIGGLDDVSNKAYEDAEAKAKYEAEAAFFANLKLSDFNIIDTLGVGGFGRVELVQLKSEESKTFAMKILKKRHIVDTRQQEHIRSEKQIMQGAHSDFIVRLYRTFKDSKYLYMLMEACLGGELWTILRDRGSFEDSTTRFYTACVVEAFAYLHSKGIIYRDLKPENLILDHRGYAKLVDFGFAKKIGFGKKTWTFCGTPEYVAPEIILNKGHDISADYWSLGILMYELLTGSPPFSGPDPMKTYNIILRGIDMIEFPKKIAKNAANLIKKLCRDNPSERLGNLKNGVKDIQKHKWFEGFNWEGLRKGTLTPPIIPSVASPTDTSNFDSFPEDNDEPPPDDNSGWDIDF

[10] = target: T4, cGMP-dependent protein kinase 1 (Homo sapiens); settings: at 10 µM
[11] = target: T4, cGMP-dependent protein kinase 1 (Homo sapiens); settings: at 10 µM; remark: listed apart in the source
[12] = target: Serine/threonine-protein kinase N2 (Homo sapiens) (UniProt Q16513); settings: at 10 µM
Chain of Serine/threonine-protein kinase N2 (Homo sapiens) (Q16513 whole entry, looked up): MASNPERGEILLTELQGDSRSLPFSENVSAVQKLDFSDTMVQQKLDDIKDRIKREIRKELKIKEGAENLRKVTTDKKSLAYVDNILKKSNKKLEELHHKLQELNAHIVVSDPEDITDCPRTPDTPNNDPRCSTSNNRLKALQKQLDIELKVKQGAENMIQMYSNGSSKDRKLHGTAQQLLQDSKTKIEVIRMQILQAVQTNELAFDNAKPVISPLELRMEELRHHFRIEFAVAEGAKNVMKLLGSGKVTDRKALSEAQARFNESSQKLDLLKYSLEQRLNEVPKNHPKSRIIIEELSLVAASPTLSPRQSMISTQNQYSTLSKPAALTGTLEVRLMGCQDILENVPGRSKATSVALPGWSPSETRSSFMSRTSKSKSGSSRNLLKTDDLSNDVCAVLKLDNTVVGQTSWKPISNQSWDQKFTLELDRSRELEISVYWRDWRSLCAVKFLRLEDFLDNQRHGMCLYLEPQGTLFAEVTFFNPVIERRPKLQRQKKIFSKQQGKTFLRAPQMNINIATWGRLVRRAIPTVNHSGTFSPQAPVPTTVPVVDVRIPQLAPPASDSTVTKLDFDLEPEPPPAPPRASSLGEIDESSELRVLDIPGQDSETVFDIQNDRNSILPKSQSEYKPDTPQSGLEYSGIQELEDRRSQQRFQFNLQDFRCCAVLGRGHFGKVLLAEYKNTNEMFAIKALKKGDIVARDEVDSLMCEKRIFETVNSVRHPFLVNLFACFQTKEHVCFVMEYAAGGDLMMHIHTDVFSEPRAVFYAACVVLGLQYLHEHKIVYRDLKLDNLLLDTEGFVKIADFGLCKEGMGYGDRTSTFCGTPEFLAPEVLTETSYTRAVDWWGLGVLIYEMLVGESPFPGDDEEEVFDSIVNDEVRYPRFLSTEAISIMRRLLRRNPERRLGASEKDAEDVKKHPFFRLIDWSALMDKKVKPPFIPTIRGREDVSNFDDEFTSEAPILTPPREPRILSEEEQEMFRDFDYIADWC

[13] = target: Tyrosine-protein kinase FRK (Homo sapiens) (UniProt P42685); settings: at 1 µM
Chain of Tyrosine-protein kinase FRK (Homo sapiens) (P42685 whole entry): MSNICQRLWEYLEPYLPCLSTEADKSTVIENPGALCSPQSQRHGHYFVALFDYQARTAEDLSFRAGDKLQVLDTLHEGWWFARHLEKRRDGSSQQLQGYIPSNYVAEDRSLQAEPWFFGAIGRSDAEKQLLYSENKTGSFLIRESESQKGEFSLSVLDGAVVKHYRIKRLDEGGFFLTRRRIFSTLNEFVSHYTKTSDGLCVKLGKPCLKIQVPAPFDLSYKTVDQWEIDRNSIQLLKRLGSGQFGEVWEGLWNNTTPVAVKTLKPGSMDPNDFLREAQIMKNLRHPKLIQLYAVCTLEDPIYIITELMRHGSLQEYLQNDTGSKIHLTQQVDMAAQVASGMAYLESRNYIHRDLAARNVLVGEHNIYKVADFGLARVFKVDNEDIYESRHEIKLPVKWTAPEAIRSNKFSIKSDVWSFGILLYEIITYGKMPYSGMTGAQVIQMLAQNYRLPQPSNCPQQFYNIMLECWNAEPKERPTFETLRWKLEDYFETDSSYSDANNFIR

[14] = target: Tyrosine-protein kinase FRK (Homo sapiens) (UniProt P42685); settings: at 10 µM
[15] = target: T1, Protein kinase C iota type (Homo sapiens); settings: at 1 µM
[16] = target: T3, Serine/threonine-protein kinase D2 (Homo sapiens); settings: at 1 µM
[17] = target: T4, cGMP-dependent protein kinase 1 (Homo sapiens); settings: at 1 µM; remark: listed apart in the source
[18] = target: T5, MAP kinase-activated protein kinase 5 (Homo sapiens) (UniProt Q8IW41); settings: at 1 µM
T5 sequence (whole entry): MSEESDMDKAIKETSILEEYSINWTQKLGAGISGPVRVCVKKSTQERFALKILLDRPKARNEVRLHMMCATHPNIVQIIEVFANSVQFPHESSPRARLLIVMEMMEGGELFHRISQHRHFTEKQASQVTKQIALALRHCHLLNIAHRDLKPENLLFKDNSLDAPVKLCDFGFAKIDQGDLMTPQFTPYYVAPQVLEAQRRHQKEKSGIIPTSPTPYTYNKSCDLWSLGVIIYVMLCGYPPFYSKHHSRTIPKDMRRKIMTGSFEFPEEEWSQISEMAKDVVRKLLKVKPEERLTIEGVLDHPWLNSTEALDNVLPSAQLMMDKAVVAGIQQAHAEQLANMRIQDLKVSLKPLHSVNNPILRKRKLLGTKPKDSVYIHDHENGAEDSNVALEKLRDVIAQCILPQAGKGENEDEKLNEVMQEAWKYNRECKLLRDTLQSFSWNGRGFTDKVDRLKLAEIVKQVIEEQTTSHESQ

[19] = target: T5, MAP kinase-activated protein kinase 5 (Homo sapiens); settings: at 10 µM
[20] = target: Serine/threonine-protein kinase N2 (Homo sapiens) (UniProt Q16513); settings: at 1 µM

Chain of Protein kinase C eta type (Homo sapiens) (P24723 whole entry): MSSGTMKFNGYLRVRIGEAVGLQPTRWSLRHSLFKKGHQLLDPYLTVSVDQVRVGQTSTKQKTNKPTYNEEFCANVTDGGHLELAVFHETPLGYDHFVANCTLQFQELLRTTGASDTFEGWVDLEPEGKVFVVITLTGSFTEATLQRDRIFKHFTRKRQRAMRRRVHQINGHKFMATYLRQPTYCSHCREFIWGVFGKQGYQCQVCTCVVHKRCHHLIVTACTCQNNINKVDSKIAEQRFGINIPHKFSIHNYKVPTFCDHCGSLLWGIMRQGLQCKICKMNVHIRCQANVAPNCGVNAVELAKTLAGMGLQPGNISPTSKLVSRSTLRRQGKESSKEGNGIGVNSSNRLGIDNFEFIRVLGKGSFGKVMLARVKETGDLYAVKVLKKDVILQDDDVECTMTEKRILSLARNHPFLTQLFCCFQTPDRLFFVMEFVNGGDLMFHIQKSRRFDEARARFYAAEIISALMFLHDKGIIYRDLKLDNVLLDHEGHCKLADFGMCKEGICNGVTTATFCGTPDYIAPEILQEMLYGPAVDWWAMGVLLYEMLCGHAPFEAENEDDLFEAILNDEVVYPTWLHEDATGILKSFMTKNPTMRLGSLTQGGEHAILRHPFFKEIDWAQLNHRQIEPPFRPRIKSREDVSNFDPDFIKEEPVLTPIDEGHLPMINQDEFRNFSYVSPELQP
Chain of Protein kinase C theta type (Homo sapiens) (Q04759 whole entry, looked up): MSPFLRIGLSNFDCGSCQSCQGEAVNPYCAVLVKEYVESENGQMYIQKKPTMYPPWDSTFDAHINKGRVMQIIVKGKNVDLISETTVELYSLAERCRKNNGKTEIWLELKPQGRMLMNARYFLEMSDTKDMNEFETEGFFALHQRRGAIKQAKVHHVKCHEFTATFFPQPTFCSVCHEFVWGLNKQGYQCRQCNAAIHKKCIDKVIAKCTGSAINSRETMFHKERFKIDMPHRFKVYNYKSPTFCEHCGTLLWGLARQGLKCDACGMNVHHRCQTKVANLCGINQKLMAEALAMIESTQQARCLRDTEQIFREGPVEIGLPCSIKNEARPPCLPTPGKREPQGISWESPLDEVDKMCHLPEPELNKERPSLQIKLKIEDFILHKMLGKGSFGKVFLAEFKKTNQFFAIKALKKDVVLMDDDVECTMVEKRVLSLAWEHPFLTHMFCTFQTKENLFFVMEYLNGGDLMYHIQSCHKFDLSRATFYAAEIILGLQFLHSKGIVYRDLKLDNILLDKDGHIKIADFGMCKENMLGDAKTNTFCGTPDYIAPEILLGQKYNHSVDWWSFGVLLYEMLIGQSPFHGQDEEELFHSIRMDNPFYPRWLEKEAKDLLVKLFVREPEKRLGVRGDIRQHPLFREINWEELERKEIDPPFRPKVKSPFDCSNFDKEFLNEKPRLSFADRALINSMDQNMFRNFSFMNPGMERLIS

Compound	residual activity [1] [%]	residual activity [2] [%]	residual activity [3] [%]	residual activity [4] [%]	residual activity [5] [%]	residual activity [6] [%]	residual activity [7] [%]	residual activity [8] [%]	residual activity [9] [%]	residual activity [10] [%]	residual activity [11] [%]	residual activity [12] [%]	residual activity [13] [%]	residual activity [14] [%]	residual activity [15]	residual activity [16] [%]	residual activity [17] [%]	residual activity [18] [%]	residual activity [19] [%]	residual activity [20] [%]
CSc1nc(-c2ccc(F)cc2)c(-c2ccnc(NC(C)c3ccccc3)c2)[nH]1 (centres undefined)	87	73	101	72	99	97	44	94	85	86	84	94	90	94						
NC(=O)Nc1sc(-c2ccc(F)cc2)cc1C(N)=O	74	60	83	50	107	58	29	64	87	73	43	27	63	19	109% (inactive)	100	84	96	58	82
